Measured values as given in the supplement of paper PMC7695840.
Structures can show the parent of a compound that is named as a salt.

test system: Staphylococcus aureus MW2 delta-mecA (mecA-); test: normalized GFP fluorescence (growth of mecA- strain) (fraction of control range); higher = more growth of mecA- strain; settings: compound concentration: 150 uM; cefoxitin: subinhibitory; fluorescent label: GFP
Method in brief: (§1)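 Pre-induced S. aureus MW2 cells with the gene (DsRed) and without it (GFP) were mixed 1:1 in LB holding a subinhibitory antibiotic dose set daily and grown on 150 μM compound (1.5% DMSO) in 1536-well plates, single replicate, for 20 h at 37 °C. DsRed (540/590) and GFP (485/520) readings were scaled per plate between single-strain control medians. Plates with high untreated ratios and rows with DsRed/GFP >10 were excluded.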

| SMILES | normalized GFP fluorescence |
| --- | --- |
| Cc1cccc(C)c1NC(=O)C1CCCCN1C (stereo not given) | 0.677 |
| COC(=O)C1=C(C)NC(C)=C(C(=O)OC)C1c1ccccc1[N+](=O)[O-] | 0.0465 |
| CN(C)CC/C=C1/c2ccccc2Sc2ccc(Cl)cc21 | 0.0199 |
| C=CC(N)CCC(=O)O (stereo not given) | 0.441 |
| CCCN(CCC)CCc1cccc2c1CC(=O)N2 | 0.224 |
| CC(C)NCC(O)COc1cccc2ccccc12 (stereo not given) | 0.142 |
| O=C(CCCCCCC(=O)Nc1ccccc1)NO [Vorinostat (SAHA)] | 0.386 |
| O=c1[nH]cnc2c1ncn2[C@H]1CC[C@@H](CO)O1 [Didanosine (Videx)] | 0.446 |
| CN(C)CC/C=C1/c2ccccc2COc2ccc(CC(=O)O)cc21 [Olopatadine hydrochloride (Opatanol)] | 0.475 |
| COc1cc(C(=O)NCc2ccc(OCCN(C)C)cc2)cc(OC)c1OC | 0.326 |
| C=C1/C(=C\C=C2/CCC[C@]3(C)[C@@H]([C@H](C)CCCC(C)(C)O)CC[C@@H]23)C[C@@H](O)C[C@@H]1O [Calcitriol (Rocaltrol)] | -0.00685 |
| C[C@@H](c1ncncc1F)[C@](O)(Cn1cncn1)c1ccc(F)cc1F | 0.309 |
| CO/N=C(\C(=O)N[C@@H]1C(=O)N2C(C(=O)O)=C(C[N+]3(C)CCCC3)CS[C@H]12)c1csc(N)n1 | 0.0193 |
| CC(C)(C#N)c1cc(Cn2cncn2)cc(C(C)(C)C#N)c1 | 0.351 |
| CCCN(CCC)C(=O)C(CCC(=O)O)NC(=O)c1ccccc1 (stereo not given) | 0.792 |
| CCC(=O)O[C@]1(C(=O)CCl)[C@@H](C)C[C@H]2[C@@H]3CCC4=CC(=O)C=C[C@]4(C)[C@@]3(F)[C@@H](O)C[C@@]21C [Clobetasol propionate] | -0.000558 |
| Cn1c(=O)c2c(ncn2C)n(C)c1=O | 0.319 |
| COC(c1ccccc1)(c1ccccc1)[C@H](Oc1nc(C)cc(C)n1)C(=O)O [Ambrisentan] | 0.466 |
| NC[C@H]1CC[C@H](C(=O)O)CC1 | 0.867 |
| C=CC[C@@H]1/C=C(\C)C[C@H](C)C[C@H](OC)[C@H]2O[C@@](O)(C(=O)C(=O)N3CCCC[C@H]3C(=O)O[C@H](/C(C)=C/[C@@H]3CC[C@@H](O)[C@H](OC)C3)[C@H](C)[C@@H](O)CC1=O)[C@H](C)C[C@@H]2OC | 0.0654 |

| SMILES | normalized GFP fluorescence |
| --- | --- |
| CCCCN1CCCCC1C(=O)Nc1c(C)cccc1C (stereo not given) | 0.62 |
| C[C@@H]1O[C@@H](OC[C@H]2O[C@@H](Oc3c(-c4ccc(O)c(O)c4)oc4cc(O)cc(O)c4c3=O)[C@H](O)[C@@H](O)[C@@H]2O)[C@H](O)[C@H](O)[C@H]1O [Rutin (Rutoside)] | 0.394 |
| CC(C)(C)NC[C@H](O)COc1nsnc1N1CCOCC1 | 0.208 |
| CN1CCN2c3ccccc3Cc3ccccc3C2C1 (stereo not given) | 0.0802 |
| CC(C)N1CCN(c2ccc(OCC3COC(Cn4cncn4)(c4ccc(Cl)cc4Cl)O3)cc2)CC1 (stereo not given) | 0.199 |
| CCN(CC)CCCC(C)Nc1ccnc2cc(Cl)ccc12 (stereo not given) | 0.506 |
| CCCSc1ccc2[nH]c(NC(=O)OC)nc2c1 | 0.251 |
| CC(=O)N[C@@H](CS)C(=O)O | 0.328 |
| O=C1c2cccc3c2[C@H](CCC3)CN1[C@@H]1CN2CCC1CC2 [Palonosetron HCl] | 0.203 |
| C=C1CC[C@H](O)C/C1=C/C=C1\CCC[C@]2(C)[C@@H]([C@H](C)/C=C/[C@H](C)C(C)C)CC[C@@H]12 | 0.177 |
| Cc1cccc(C)c1OCC(C)N (stereo not given) | 0.344 |
| COc1ccccc1OCC(O)CN1CCN(CC(=O)Nc2c(C)cccc2C)CC1 (stereo not given) | 0.863 |
| CC(COc1ccccc1)N(CCCl)Cc1ccccc1 (stereo not given) | 0.632 |
| CC12CC3CC(C)(C1)CC(N)(C3)C2 | 0.384 |
| CC(C)(C)c1ccc(C(O)CCCN2CCC(C(O)(c3ccccc3)c3ccccc3)CC2)cc1 (stereo not given) | 0.00757 |
| Cc1[nH+]cc(COP(=O)([O-])[O-])c(CN(CCN(CC(=O)[O-])Cc2c(COP(=O)([O-])O)c[nH+]c(C)c2O)CC(=O)[O-])c1O.[Mn].[Na+].[Na+].[Na+] | 0.415 |
| Clc1ccc(C(Cn2ccnc2)OCc2ccc(Sc3ccccc3)cc2)c(Cl)c1 (stereo not given) [Fenticonazole nitrate] | -0.002 |
| Cc1cn([C@@H]2C[C@@H](O)[C@H](CO)O2)c(=O)[nH]c1=O [Telbivudine (Sebivo, Tyzeka)] | 0.205 |
| C=C1[C@H](CO)[C@@H](O)C[C@@H]1n1cnc2c(=O)[nH]c(N)nc21 [Entecavir hydrate] | 0.319 |
| Nc1ccc(C(=O)O)cc1 | 0.617 |

test system: Staphylococcus aureus MW2 (mecA+); test: normalized DsRed fluorescence (growth of mecA+ strain) (fraction of control range); higher = more growth of mecA+ strain; settings: compound concentration: 150 uM; cefoxitin: subinhibitory; fluorescent label: DsRed
Method in brief: as §1

| SMILES | normalized DsRed fluorescence |
| --- | --- |
| Cc1cccc(C)c1NC(=O)C1CCCCN1C (stereo not given) | 0.7 |
| COC(=O)C1=C(C)NC(C)=C(C(=O)OC)C1c1ccccc1[N+](=O)[O-] | 0.832 |
| CN(C)CC/C=C1/c2ccccc2Sc2ccc(Cl)cc21 | 1.12 |
| C=CC(N)CCC(=O)O (stereo not given) | 0.716 |
| CCCN(CCC)CCc1cccc2c1CC(=O)N2 | 1.03 |
| CC(C)NCC(O)COc1cccc2ccccc12 (stereo not given) | 1.24 |
| O=C(CCCCCCC(=O)Nc1ccccc1)NO [Vorinostat (SAHA)] | 0.944 |
| O=c1[nH]cnc2c1ncn2[C@H]1CC[C@@H](CO)O1 [Didanosine (Videx)] | 0.652 |
| CN(C)CC/C=C1/c2ccccc2COc2ccc(CC(=O)O)cc21 [Olopatadine hydrochloride (Opatanol)] | 0.587 |
| COc1cc(C(=O)NCc2ccc(OCCN(C)C)cc2)cc(OC)c1OC | 0.862 |
| C=C1/C(=C\C=C2/CCC[C@]3(C)[C@@H]([C@H](C)CCCC(C)(C)O)CC[C@@H]23)C[C@@H](O)C[C@@H]1O [Calcitriol (Rocaltrol)] | 1 |
| C[C@@H](c1ncncc1F)[C@](O)(Cn1cncn1)c1ccc(F)cc1F | 0.766 |
| CO/N=C(\C(=O)N[C@@H]1C(=O)N2C(C(=O)O)=C(C[N+]3(C)CCCC3)CS[C@H]12)c1csc(N)n1 | 0.073 |
| CC(C)(C#N)c1cc(Cn2cncn2)cc(C(C)(C)C#N)c1 | 0.796 |
| CCCN(CCC)C(=O)C(CCC(=O)O)NC(=O)c1ccccc1 (stereo not given) | 0.55 |
| CCC(=O)O[C@]1(C(=O)CCl)[C@@H](C)C[C@H]2[C@@H]3CCC4=CC(=O)C=C[C@]4(C)[C@@]3(F)[C@@H](O)C[C@@]21C [Clobetasol propionate] | 1.15 |
| Cn1c(=O)c2c(ncn2C)n(C)c1=O | 0.708 |
| COC(c1ccccc1)(c1ccccc1)[C@H](Oc1nc(C)cc(C)n1)C(=O)O [Ambrisentan] | 0.281 |
| NC[C@H]1CC[C@H](C(=O)O)CC1 | 0.725 |
| C=CC[C@@H]1/C=C(\C)C[C@H](C)C[C@H](OC)[C@H]2O[C@@](O)(C(=O)C(=O)N3CCCC[C@H]3C(=O)O[C@H](/C(C)=C/[C@@H]3CC[C@@H](O)[C@H](OC)C3)[C@H](C)[C@@H](O)CC1=O)[C@H](C)C[C@@H]2OC | 1.59 |

| SMILES | normalized DsRed fluorescence |
| --- | --- |
| CCCCN1CCCCC1C(=O)Nc1c(C)cccc1C (stereo not given) | 0.887 |
| C[C@@H]1O[C@@H](OC[C@H]2O[C@@H](Oc3c(-c4ccc(O)c(O)c4)oc4cc(O)cc(O)c4c3=O)[C@H](O)[C@@H](O)[C@@H]2O)[C@H](O)[C@H](O)[C@H]1O [Rutin (Rutoside)] | 0.725 |
| CC(C)(C)NC[C@H](O)COc1nsnc1N1CCOCC1 | 0.811 |
| CN1CCN2c3ccccc3Cc3ccccc3C2C1 (stereo not given) | 1.52 |
| CC(C)N1CCN(c2ccc(OCC3COC(Cn4cncn4)(c4ccc(Cl)cc4Cl)O3)cc2)CC1 (stereo not given) | 0.734 |
| CCN(CC)CCCC(C)Nc1ccnc2cc(Cl)ccc12 (stereo not given) | 0.443 |
| CCCSc1ccc2[nH]c(NC(=O)OC)nc2c1 | 0.742 |
| CC(=O)N[C@@H](CS)C(=O)O | 0.653 |
| O=C1c2cccc3c2[C@H](CCC3)CN1[C@@H]1CN2CCC1CC2 [Palonosetron HCl] | 0.709 |
| C=C1CC[C@H](O)C/C1=C/C=C1\CCC[C@]2(C)[C@@H]([C@H](C)/C=C/[C@H](C)C(C)C)CC[C@@H]12 | 0.448 |
| Cc1cccc(C)c1OCC(C)N (stereo not given) | 1.02 |
| COc1ccccc1OCC(O)CN1CCN(CC(=O)Nc2c(C)cccc2C)CC1 (stereo not given) | 0.62 |
| CC(COc1ccccc1)N(CCCl)Cc1ccccc1 (stereo not given) | 0.449 |
| CC12CC3CC(C)(C1)CC(N)(C3)C2 | 0.672 |
| CC(C)(C)c1ccc(C(O)CCCN2CCC(C(O)(c3ccccc3)c3ccccc3)CC2)cc1 (stereo not given) | 0.056 |
| Cc1[nH+]cc(COP(=O)([O-])[O-])c(CN(CCN(CC(=O)[O-])Cc2c(COP(=O)([O-])O)c[nH+]c(C)c2O)CC(=O)[O-])c1O.[Mn].[Na+].[Na+].[Na+] | 0.481 |
| Clc1ccc(C(Cn2ccnc2)OCc2ccc(Sc3ccccc3)cc2)c(Cl)c1 (stereo not given) [Fenticonazole nitrate] | 0.0182 |
| Cc1cn([C@@H]2C[C@@H](O)[C@H](CO)O2)c(=O)[nH]c1=O [Telbivudine (Sebivo, Tyzeka)] | 0.951 |
| C=C1[C@H](CO)[C@@H](O)C[C@@H]1n1cnc2c(=O)[nH]c(N)nc21 [Entecavir hydrate] | 0.447 |
| Nc1ccc(C(=O)O)cc1 | 0.958 |
